Rows were chosen to be rich in hits. Some 14% of all compounds tested hit in one or more screens of this group.
USP28 inh: inhibitors of human USP28 deubiquitinase; 3% of 47,000 active; Ubiquitin carboxyl-terminal hydrolase 28 (Homo sapiens), Q96RU2; inhibition, % at 25 µM; purified USP28, Ub-rhodamine cleavage fluorescence, 30 min
USP17 block: inhibitors of human USP17 deubiquitinase; inhibition, % at 50 µM; Ubiquitin carboxyl-terminal hydrolase 17-like protein 5 (Homo sapiens), A8MUK1; 6.5% of 47,000 active; purified USP17, Ub-rhodamine cleavage fluorescence, 3 h
Target sequence (A8MUK1 whole entry, looked up): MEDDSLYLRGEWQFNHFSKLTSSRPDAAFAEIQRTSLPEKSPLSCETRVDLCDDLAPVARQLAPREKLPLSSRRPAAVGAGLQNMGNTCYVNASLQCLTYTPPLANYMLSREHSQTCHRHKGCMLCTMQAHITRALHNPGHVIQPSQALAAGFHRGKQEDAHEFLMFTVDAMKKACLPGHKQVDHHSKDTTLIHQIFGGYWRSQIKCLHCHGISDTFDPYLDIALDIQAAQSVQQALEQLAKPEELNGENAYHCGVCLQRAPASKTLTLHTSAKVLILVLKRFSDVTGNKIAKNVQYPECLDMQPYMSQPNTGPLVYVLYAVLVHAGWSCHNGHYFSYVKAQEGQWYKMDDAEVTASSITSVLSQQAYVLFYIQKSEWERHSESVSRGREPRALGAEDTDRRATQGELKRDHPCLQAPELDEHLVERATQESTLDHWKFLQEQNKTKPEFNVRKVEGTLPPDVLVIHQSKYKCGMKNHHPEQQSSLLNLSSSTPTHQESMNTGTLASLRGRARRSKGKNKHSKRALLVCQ
USP8 block: inhibitors of human USP8 deubiquitinase | purified USP8, Ub-rhodamine cleavage fluorescence, 30 min | 4.2% of 47,000 active | inhibition, % at 20 µM | AID 1645853, 2021
USP30 inh: inhibitors of human USP30 deubiquitinase; 5.3% of 47,000 active; purified USP30, Ub-rhodamine cleavage fluorescence; inhibition, % at 25 µM; AID 1645860, 2021; Ubiquitin carboxyl-terminal hydrolase 30 (Homo sapiens), Q70CQ3
USP10 inh: inhibitors of human USP10 deubiquitinase. AID 1645856, 2021. inhibition, % at 20 µM. 1.1% of 47,000 active. purified USP10, Ub-rhodamine fluorescence, 60 min
* marks the source's active call; other numbers are inactive results; / = not tested or not shown. Cut-off read from the data, not from the text of the source: active = inhibition above about 30%; inactive = the rest.

SMILES	USP28 inh	USP17 block	USP8 block	USP30 inh	USP10 inh
Cn1c(NC(=O)c2ccco2)c(-c2cccs2)c(=O)c2ccccc21	-19	10	34*	-185	-6
O=C(Nc1ccccc1F)c1cnn(-c2ccccc2)c1C1CCNCC1	0	-9	-97	5	-1
C=C1NC(=O)c2c(sc(C(=O)OCC(=O)NCCCc3ccccc3)c2C)N1	12	10	30	9	4
CSc1nn(-c2ccccc2)cc1C(=O)N1CCOCC1	-6	/	-147	-7	-1
Cc1cc(Cl)ccc1NC(=O)c1cc(-c2ccncc2)n[nH]1	72*	65*	21	90*	6
O=C1CC(C(=O)Nc2ccc(Cl)cc2Cl)n2ncc(-c3ccccc3)c2N1 (configuration not stated)	-10	-7	-35	-10	16
Cc1cccc(C(=O)Nc2cc3c4c(c2)CC(=O)N4CCC3)c1	37*	-5	39*	-22	-2
Cc1cccc(CNC(=O)c2ccc(-c3nnc(-c4cccc(C)c4)o3)cc2)c1	-2	82*	10	7	12
COc1ccc(-n2nnc(-c3nc(-c4ccccc4F)no3)c2N)cc1	/	52*	1	/	5
O=C(c1[nH]nc2c1COc1ccccc1-2)N1CCN(C2CCCCC2)CC1	-7	-25	-41	-12	-4
O=C(/C=C/c1ccc(F)cc1)N1CCc2ccccc2C1	28	62*	88*	1	1
CCOc1ccc(CC(=O)N(C)c2nc3c(s2)CCc2occc2-3)cc1	5	-7	-66	-5	3
Cc1cc(C)cc(-n2ccnc(SCC(=O)Nc3cccc(Cl)c3)c2=O)c1	20	34*	-4	54*	7
Cc1cc(NC(=O)Cn2c(=O)n(CC3CCC(C(=O)NCCc4ccccc4)CC3)c(=O)c3ccccc32)n[nH]1 (configuration not stated)	30	58*	37*	45*	15
CCCCc1nc2sc3c(SCC(=O)Nc4ccc(C)cc4)ncnc3c2c2c1CCC2	6	0	7	-3	-3
N#CCN1CC[C@@]2(O)CCCC[C@H]2C1c1ccc2c(c1)OCO2 (some centres not stated)	0	-5	-14	-2	-6
COc1ccccc1NC(=O)Cn1cc(C(=O)c2ccc(C)cc2)c(=O)c2cc(C)ccc21	6	15	17	25	0
O=C(NCCCN1CCCC1)c1ccc(CS(=O)(=O)c2ccc(Br)cc2)o1	-6	40*	-3	-24	-4
Cc1cnc(C(=O)Nc2ccc(C3CCc4nncn4C3)cc2)cn1 (configuration not stated)	3	3	-10	9	1
COc1ccc(OC)c(S(=O)(=O)N2CCN(Cc3nnnn3-c3ccccc3)CC2)c1	7	7	0	18	-3
Cc1cc(Br)c(C(C)C)c(Br)c1OC(=O)c1ccco1	48*	4	7	-11	3
CCOC(=O)c1cnc(Nc2ccccc2OCC)c2ccccc12	-34	-14	60*	-110	-4
CCOc1ccccc1N(C(=O)CCCC(=O)Nc1ccccn1)C(C(=O)NC1CCCC1)c1ccc(F)cc1 (configuration not stated)	-7	-8	-4	10	0
O=C(O)CNC(=O)[C@H](Cc1ccccc1)NC(=O)N1CCn2c1nc1ccccc12	4	2	-6	2	2
COC(=O)c1c(C)[nH]c(C(=O)C(C)OC(=O)CCC2CCCC2)c1C (configuration not stated)	79*	5	2	-8	10
SMILES	USP28 inh	USP17 block	USP8 block	USP30 inh	USP10 inh
CC(C)NC(=O)c1ccc2c(c1)nnn2C1CCCCC1	-8	4	-15	-1	-1
Cc1sc(NC(=O)CN2CCc3ccccc3C2)nc1-c1ccc2c(c1)CCN2C(=O)c1cccc(F)c1	-25	21	51*	-65	-7
CCn1c(SCC(=O)N2CCCC2)nnc1-c1ccc2c(c1)OCCCO2	-2	-3	-12	4	0
O=C(COc1ccc(C2CCCCC2)cc1)Nc1ccc(-c2nn3cnnc3s2)cc1	45*	72*	33*	66*	35*
c1ccc2c(c1)ccc1nnc(-c3ccc4c(c3)OCO4)n12	61*	37*	-235	58*	0
O=C1C(NS(=O)(=O)Cc2cccc(F)c2)CCN1c1ccc(F)cc1 (configuration not stated)	11	43*	-10	-3	1
Cn1nc(-c2nc(-c3ccccc3)no2)c2c1CCN(C(=O)C1CC1)C2	12	42*	5	68*	-3

Bioassay records from PubChem BioAssay.
